From PubChem BioAssay (Tox21) come the findings set out here.

Records with an inconclusive call do not appear. Some compounds were tested as several samples or in several runs, with calls that do not always agree. Unmarked numbers belong to inactive results. Activity calls are given as the source filed them. Unless noted, the call rests on the fitted dose curve; in most records, active means well fitted curve in the direction sought with a large enough effect in the repeat runs; inconclusive means weak or mixed curves; inactive means no such curve, though single readings can be large; an effect the other way counts as inactive or inconclusive.

The nature of test [1]: qHTS assay to identify small molecule antagonists of the thyroid receptor (TR) signaling pathway - cell viability counter screen (AID 743064). Further: nearly all actives have a fitted effect of over 50% in size. Further: potency means the concentration at half of the fitted maximal effect. The essentials: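 Plate GH3.TRE-Luc cells; incubate 4 h at 37 °C; add compound, then T3 to 1 nM final; incubate 23.5 h; add CellTiter-Fluor; incubate 30 min at 37 °C, 5% CO2; read fluorescence.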
Test [2] can be described thus: qHTS assay to identify small molecule antagonists of the thyroid receptor (TR) signaling pathway (AID 743065). Further: series mostly up to about 70 µM; nearly all actives have a fitted effect of over 55% in size. The essentials: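 GH3.TRE-Luc rat pituitary cells (two TREs driving luciferase) were dosed with compound, then stimulated with 1 nM T3 (final) for 23.5 h at 37 C. ONE-Glo luminescence was the read-out, with CellTiter-Fluor fluorescence as the cytotoxicity counter-screen.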

The test system of test [3] is thyroid hormone receptor (rat, GH3 cells). Nature of the test: qHTS assay to identify small molecule agonists of the thyroid receptor (TR) signaling pathway (AID 743066; calls by dose curve). A general note: Quantitative high-throughput screening tests each substance at several concentrations.
In test [4] the target is Estrogen receptor (Homo sapiens) (UniProt P03372). Nature of the test: qHTS assay to identify small molecule antagonists of the estrogen receptor alpha (ER-alpha) signaling pathway (AID 743069; active means well fitted curve in the direction sought with a large enough effect in the signal ratio in the repeat runs, not every such curve was filed as active; the % refers to the signal ratio). The essentials:
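Beta-lactamase FRET fluorescence is read after 2 hr at room temperature with LiveBLAzer B/G substrate. Before that, ER-alpha-bla HEK293 cells sit 4 hr after plating, then receive compound plus 17beta-estradiol and incubate 18 hr at 37C.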

Test [5] in a line: qHTS assay to identify small molecule antagonists of the estrogen receptor alpha (ER-alpha) signaling pathway - cell viability counter screen (AID 743074; calls by dose curve;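 further: HEK293 cells carrying ER-alpha-UAS-bla reporter stimulated with 17beta-estradiol; nearly all actives have a fitted effect of over 45% in size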).
For test [6], the target named is Estrogen receptor (Homo sapiens) (UniProt P03372). Nature of the test: qHTS assay to identify small molecule agonists of the estrogen receptor alpha (ER-alpha) signaling pathway (AID 743075; calls by dose curve;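 further: HEK293 GripTite cells with ER-alpha and UAS-driven beta-lactamase reporter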).
Sequence of Estrogen receptor (Homo sapiens) (P03372 whole entry, looked up): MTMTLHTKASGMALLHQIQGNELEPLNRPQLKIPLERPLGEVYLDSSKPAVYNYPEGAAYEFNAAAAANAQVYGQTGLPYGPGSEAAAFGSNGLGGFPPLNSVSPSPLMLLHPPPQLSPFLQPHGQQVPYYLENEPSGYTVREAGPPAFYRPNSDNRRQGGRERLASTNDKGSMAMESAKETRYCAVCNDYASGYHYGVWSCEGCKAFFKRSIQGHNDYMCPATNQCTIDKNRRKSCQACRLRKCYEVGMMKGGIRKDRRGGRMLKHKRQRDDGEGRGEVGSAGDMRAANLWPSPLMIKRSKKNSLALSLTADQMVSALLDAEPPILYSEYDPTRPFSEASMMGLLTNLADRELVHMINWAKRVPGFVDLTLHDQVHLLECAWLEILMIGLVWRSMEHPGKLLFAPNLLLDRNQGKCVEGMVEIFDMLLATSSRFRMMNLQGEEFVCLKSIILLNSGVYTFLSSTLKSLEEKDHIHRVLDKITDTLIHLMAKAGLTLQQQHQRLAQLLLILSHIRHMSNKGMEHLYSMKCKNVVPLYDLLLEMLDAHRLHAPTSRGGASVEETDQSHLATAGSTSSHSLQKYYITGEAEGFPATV
Test [7] shares this target. Nature of the test: qHTS assay to identify small molecule agonists of the estrogen receptor alpha (ER-alpha) signaling pathway using the BG1 cell line (AID 743079). Further: nearly all actives have a fitted effect of over 20% in size.
Test [8] can be described thus: qHTS assay to identify small molecule antagonists of the estrogen receptor alpha (ER-alpha) signaling pathway using the BG1 cell line (AID 743080; calls by dose curve;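 further: BG1 cells stimulated with 17beta-estradiol alongside compound; series mostly up to about 70 µM; nearly all actives have a fitted effect of over 25% in size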). The essentials: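 Seeding, 24 h rest, compound transfer from DMSO, 17beta-estradiol addition, 21.5 h incubation, CellTiter-Fluor (30 min, 37 C), then ONE-Glo (30 min, room temperature): this sequence was run on BG1-Luc-4E2 reporter cells.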

Test [9] is described as follows: qHTS assay to identify small molecule antagonists of the estrogen receptor alpha (ER-alpha) signaling pathway using the BG1 cell line - cell viability counter screen (AID 743081).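 Further: compound given together with 17beta-estradiol as the ER stimulus; nearly all actives have a fitted effect of over 45% in size.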 Further: potency means the concentration at half of the fitted maximal effect. On activity change, negative = cytotoxicity: series mostly up to about 70 µM.
The target of test [10] is Aromatase (Homo sapiens) (UniProt P11511). The test is described as follows: qHTS assay to identify aromatase inhibitors (AID 743083). Further: series mostly up to about 70 µM; nearly all actives have a fitted effect of over 55% in size.
Sequence of Aromatase (Homo sapiens) (P11511 whole entry, looked up): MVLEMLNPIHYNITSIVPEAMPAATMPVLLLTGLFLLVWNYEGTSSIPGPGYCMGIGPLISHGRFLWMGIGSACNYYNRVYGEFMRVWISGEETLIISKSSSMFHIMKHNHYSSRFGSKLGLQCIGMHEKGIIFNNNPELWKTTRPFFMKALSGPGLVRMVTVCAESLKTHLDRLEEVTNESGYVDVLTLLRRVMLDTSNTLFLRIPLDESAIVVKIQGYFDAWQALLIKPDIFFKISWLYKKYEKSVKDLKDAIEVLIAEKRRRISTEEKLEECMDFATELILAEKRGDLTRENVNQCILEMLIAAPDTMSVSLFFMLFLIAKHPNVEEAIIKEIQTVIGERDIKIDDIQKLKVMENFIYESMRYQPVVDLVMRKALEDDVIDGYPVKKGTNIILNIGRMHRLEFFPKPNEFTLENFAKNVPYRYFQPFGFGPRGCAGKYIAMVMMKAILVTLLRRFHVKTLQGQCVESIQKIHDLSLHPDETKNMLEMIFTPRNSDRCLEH
A short description of test [11]: qHTS assay to identify aromatase inhibitors - cell viability counter screen (AID 743084).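 Further: cells stimulated with testosterone during compound exposure; nearly all actives have a fitted effect of over 55% in size.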 Further: potency means the concentration at half of the fitted maximal effect.
The target in test [12] is Aryl hydrocarbon receptor (Homo sapiens) (UniProt P35869). Nature of the test: qHTS assay to identify small molecule that activate the aryl hydrocarbon receptor (AhR) signaling pathway (AID 743085).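 Further: HG2L7.5c1 human HepG2 liver cells with stably integrated DRE-driven firefly reporter; series mostly up to about 70 µM; nearly all actives have a fitted effect of over 15% in size.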 The essentials:
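Steps: seed HepG2-AhR-luc cells; allow 5 h at 37C; pin-transfer test compound or vehicle; incubate 24 h at 37C; add viability dye (30 min, 37C) and read fluorescence; add luciferase substrate (30 min, RT) and read luminescence.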

A short description of test [13]: qHTS assay to identify small molecule that activate the aryl hydrocarbon receptor (AhR) signaling pathway - cell viability counter screen (AID 743086). Further: nearly all actives have a fitted effect of over 45% in size. Further: potency means the concentration at half of the fitted maximal effect.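 On viability change, negative = cytotoxic: HepG2 liver cells carrying the AhR DRE luciferase reporter; series mostly up to about 70 µM.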 In short, it runs like this: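 HepG2-AhR-luc (HG2L7.5c1) cells, 4000/well, treated 24 h at 37 C with compound; viability measured as CellTiter-Fluor fluorescence after 30 min in the same wells as the luciferase read.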

The target in test [14] is Peroxisome proliferator-activated receptor gamma (Homo sapiens) (UniProt P37231). Nature of the test: qHTS assay to identify small molecule agonists of the peroxisome proliferator-activated receptor gamma (PPARg) signaling pathway (AID 743094; active means well fitted activation curve with a large enough effect in the signal ratio in the repeat runs, not every such curve was filed as active; the % refers to the signal ratio). In short, it runs like this: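 HEK293H PPARg-bla cells, 5 h settle at 37C/5% CO2; compound (DMSO) 17 h, 37C; B/G FRET substrate 1 h RT; fluorescence intensity read-out. qHTS format.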
Sequence of Peroxisome proliferator-activated receptor gamma (Homo sapiens) (P37231 whole entry, looked up): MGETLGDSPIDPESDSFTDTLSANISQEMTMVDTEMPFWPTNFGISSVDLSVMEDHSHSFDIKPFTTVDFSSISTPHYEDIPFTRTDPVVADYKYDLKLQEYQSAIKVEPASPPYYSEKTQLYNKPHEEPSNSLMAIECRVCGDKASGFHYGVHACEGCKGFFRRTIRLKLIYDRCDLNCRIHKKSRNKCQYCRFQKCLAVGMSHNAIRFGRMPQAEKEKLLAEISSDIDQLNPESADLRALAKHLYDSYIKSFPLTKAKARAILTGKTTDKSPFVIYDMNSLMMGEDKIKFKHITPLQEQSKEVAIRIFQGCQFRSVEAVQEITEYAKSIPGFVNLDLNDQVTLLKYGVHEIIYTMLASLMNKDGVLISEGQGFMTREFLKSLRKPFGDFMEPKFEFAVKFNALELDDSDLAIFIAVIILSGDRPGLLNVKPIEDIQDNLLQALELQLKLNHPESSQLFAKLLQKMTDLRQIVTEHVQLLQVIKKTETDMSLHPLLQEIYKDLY

A short description of test [15]: qHTS assay to identify small molecule antagonists of the peroxisome proliferator-activated receptor gamma (PPARg) signaling pathway - cell viability counter screen (AID 743194). Further: nearly all actives have a fitted effect of over 55% in size. The essentials: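 Cytotoxicity counter screen in PPARg-bla HEK293H cells, same wells as reporter assay. Compounds plus 50 nM rosiglitazone (final) for 17 h at 37 C, then viability read by CellTiter-Glo luminescence.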

Test [16] in a line: qHTS assay for small molecule agonists of the antioxidant response element (ARE) signaling pathway (AID 743202; active means well fitted activation curve with a large enough effect in the signal ratio in the repeat runs, not every such curve was filed as active; the % refers to the signal ratio). The essentials:
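HepG2 ARE-bla reporter line, 2,000 cells/well; 5 h preincubation 37 C/5% CO2; compound (DMSO) 16 h 37 C; B/G FRET substrate 2 h RT; fluorescence intensity.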

Test [17] can be described thus: qHTS assay for small molecule agonists of the antioxidant response element (ARE) signaling pathway - cell viability counter screen (AID 743203; calls by dose curve; further: nearly all actives have a fitted effect of over 55% in size). The essentials: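 Luminescence read-out (CellTiter-Glo, 30 min at room temperature) measured cell viability in the same wells as the ARE beta-lactamase reporter. HepG2 ARE-bla cells were treated with compounds for 16 hrs at 37C/5% CO2.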

Test [18] is described as follows: qHTS assay for small molecule activators of the heat shock response signaling pathway - cell viability counter screen (AID 743209). Further: nearly all actives have a fitted effect of over 50% in size. The essentials:
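HSE-bla HeLa; 1500 cells/well; overnight 37 C, 5% CO2; compound 5 h 37 C; LiveBLAzer B/G substrate 2.5 h RT; CellTiter-Glo 30 min RT; luminescence.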

Test [19] is described as follows: qHTS assay for small molecule activators of the heat shock response signaling pathway (AID 743210; active means well fitted activation curve with a large enough effect in the signal ratio in the repeat runs, with a control signal flat, not every such curve was filed as active; the % refers to the signal ratio; further: series mostly up to about 63 µM). In short, it runs like this: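 Beta-lactamase reporter read-out: FRET substrate fluorescence after 2.5 h at RT, following 5 h compound treatment at 37 C of HeLa cells carrying HSE-driven bla reporter; quantitative HTS format.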
The target in test [20] is Peroxisome proliferator-activated receptor gamma (Homo sapiens) (UniProt P37231). Nature of the test: qHTS assay to identify small molecule antagonists of the peroxisome proliferator-activated receptor gamma (PPARg) signaling pathway (AID 743191; calls by dose curve; further: series mostly up to about 63 µM; nearly all actives have a fitted effect of over 30% in size). The essentials:
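GeneBLAzer PPARg UAS-bla HEK293H cells, 5 h post-plating, exposed to compounds 17 h at 37C. LiveBLAzer B/G FRET substrate added for 1 h at room temperature; beta-lactamase reporter read by fluorescence intensity.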
On the % scale 0 is the no-effect control and ±100 the full control effect.

Sequence of Aryl hydrocarbon receptor (Homo sapiens) (P35869 whole entry, looked up): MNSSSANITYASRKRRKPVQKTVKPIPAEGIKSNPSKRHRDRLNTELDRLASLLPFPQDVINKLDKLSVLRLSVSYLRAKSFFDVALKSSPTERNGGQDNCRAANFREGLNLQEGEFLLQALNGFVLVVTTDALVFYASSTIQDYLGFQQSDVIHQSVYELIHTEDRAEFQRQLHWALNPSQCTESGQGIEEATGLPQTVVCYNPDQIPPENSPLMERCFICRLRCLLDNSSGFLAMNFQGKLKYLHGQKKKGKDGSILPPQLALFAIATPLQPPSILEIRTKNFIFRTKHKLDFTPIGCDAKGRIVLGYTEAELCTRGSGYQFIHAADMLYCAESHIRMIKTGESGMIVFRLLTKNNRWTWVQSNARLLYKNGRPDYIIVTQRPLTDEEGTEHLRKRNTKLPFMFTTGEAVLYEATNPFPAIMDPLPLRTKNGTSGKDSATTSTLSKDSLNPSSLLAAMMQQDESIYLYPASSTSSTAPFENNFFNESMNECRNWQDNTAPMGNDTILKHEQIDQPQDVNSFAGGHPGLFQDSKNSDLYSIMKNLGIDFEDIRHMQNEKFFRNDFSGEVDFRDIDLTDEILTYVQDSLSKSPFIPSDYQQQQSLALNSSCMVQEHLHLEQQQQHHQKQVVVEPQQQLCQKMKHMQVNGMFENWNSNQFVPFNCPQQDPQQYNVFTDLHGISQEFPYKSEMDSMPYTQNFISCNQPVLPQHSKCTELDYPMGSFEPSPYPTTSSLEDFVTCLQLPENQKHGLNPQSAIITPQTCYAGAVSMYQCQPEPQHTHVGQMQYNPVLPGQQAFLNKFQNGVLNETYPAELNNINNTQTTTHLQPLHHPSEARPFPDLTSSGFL

Turning to `Cc1ccc(C(=O)O)cc1[N+](=O)[O-]`, the Potency entry in test [1], in [2], in test [6], in test [7], in [9] and in test [11] was “inactive” each time. The Potency result in test [12], in test [13], in test [14], in test [16] and in test [18] was “inactive” in each case. The result in test [3], in [4], in test [5], in [8], in test [10] and in [15] was inactive. For the same compound, in test [17], the result was inactive.

In the case of `CCOC(=O)CC1(C)OCC(C)O1` (configuration not stated), the Potency result in test [1], in test [2], in [6], in test [7], in [9] and in test [11] was “inactive” in each case. The Potency entry in test [12], in test [13], in test [14], in test [16] and in [18] was “inactive” each time. Moreover, the compound was classed as inactive in test [3], in test [4], in test [5], in [8], in test [10] and in test [15]. Also, the outcome in test [17] and in test [19] was inactive.

On to `Cc1ccccc1C(N)=O`, for which the Potency entry in test [1], in test [2], in [6], in [7], in [9] and in test [11] was “inactive” throughout. Moreover, the Potency entry in [12], in test [13], in [14], in test [16] and in [18] was “inactive” each time. For the same compound, the call in [3], in [4], in [5], in test [8], in test [10] and in [15] was inactive. In test [17], the outcome was inactive.

`CC1(C)Cc2cccc(N)c2O1`: the Potency result in [1], in test [2], in test [6], in [7], in [9] and in [11] was “inactive” throughout. Besides, the Potency result in test [12], in test [13], in test [14], in [16] and in test [18] was “inactive” throughout. The result in test [3], in test [4], in [5], in test [8], in [10] and in [20] was inactive. For the same compound, the result in test [15], in [17] and in test [19] was inactive.

For the compound `O=S(=O)(O)c1ccc2c(N=Nc3ccc(S(=O)(=O)O)c4ccccc34)c(O)c(S(=O)(=O)O)cc2c1`, the Potency in test [1] was 21.1 µM (active); in test [9], 9.44 µM (active); in test [11], 18.8 µM (active); in test [13], 13.3 µM (active). In test [1], the activity change, negative = cytotoxic is -5.75% [at 8.44 µM]. Further, the activity, negative = inhibition in test [2] is -4.92% [at 8.44 µM]; in test [10], -13.1% [at 8.47 µM]. Besides, the call in test [3] and in test [5] was inactive. Also, the Potency result in test [12] and in test [14] was “inactive” each time. In addition, the viability change, negative = cytotoxic was -5.27% [at 8.47 µM] in test [13] and -0.964% [at 8.36 µM] in [17]. The ratio activity, negative = inhibition in test [20] was -16.6% [at 5.95 µM]. Further, the figures for the activity change, negative = cytotoxicity in test [15] and in test [18] were -3.57% [at 5.95 µM] and 0.481% [at 5.95 µM], respectively. Also, the activation in test [16] was 7.21% [at 8.36 µM].

As for `CC(=O)OC1CCCCC1C(C)(C)C` (configuration not stated), the Potency result in [1], in test [2], in [6], in [7], in [9] and in test [11] was “inactive” each time. The Potency result in test [12], in test [13], in [14], in test [16] and in [18] was “inactive” in each case. Besides, the result in test [3], in test [4], in test [5], in test [8], in test [10] and in test [20] was inactive. Moreover, the outcome in test [15], in test [17] and in test [19] was inactive.

For `CC1c2ccccc2CN1NC(=O)c1ccc(Cl)c(S(N)(=O)=O)c1` (configuration not stated), the Potency entry in test [1], in [2], in test [6], in test [7], in [9] and in [13] was “inactive” in each case. The Potency result in test [14], in test [16] and in test [18] was “inactive” in each case. The compound was classed as inactive in test [3], in test [4], in test [5], in test [10], in test [20] and in test [15]. Moreover, the call in test [17] and in test [19] was inactive.

Regarding `COC(=O)c1cccc(Cl)c1`, the Potency result in test [1], in [2], in test [6], in [7], in [9] and in [11] was “inactive” throughout. Besides, the Potency entry in [12], in [13], in test [14], in test [16] and in test [18] was “inactive” throughout. Further, the call in test [3], in [4], in test [5], in test [10], in test [15] and in [17] was inactive. Besides, in test [19], the result was inactive.
